According to PubChem BioAssay:
Unmarked numbers belong to inactive results.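 Rule for the calls: active = fluorescence slope after compound addition differing from the mean of all screened samples at 99.7% confidence, in either direction; inactive = the rest.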

Molecular target: Alpha-2C adrenergic receptor (Homo sapiens) (UniProt P18825)
Assay: modulators of alpha2C/GIRK thallium flux, primary screen, cell-based, HEK293 alpha2C/GIRK1/2 (AID 624);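 note: slope of fluorescence ratio to pre-addition baseline per second over 15 to 24 s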
Details: thallium flux BTC fluorescence, at 10 µM, actives lie on both sides

Alpha-2C adrenergic receptor (Homo sapiens), sequence (P18825 whole entry, looked up): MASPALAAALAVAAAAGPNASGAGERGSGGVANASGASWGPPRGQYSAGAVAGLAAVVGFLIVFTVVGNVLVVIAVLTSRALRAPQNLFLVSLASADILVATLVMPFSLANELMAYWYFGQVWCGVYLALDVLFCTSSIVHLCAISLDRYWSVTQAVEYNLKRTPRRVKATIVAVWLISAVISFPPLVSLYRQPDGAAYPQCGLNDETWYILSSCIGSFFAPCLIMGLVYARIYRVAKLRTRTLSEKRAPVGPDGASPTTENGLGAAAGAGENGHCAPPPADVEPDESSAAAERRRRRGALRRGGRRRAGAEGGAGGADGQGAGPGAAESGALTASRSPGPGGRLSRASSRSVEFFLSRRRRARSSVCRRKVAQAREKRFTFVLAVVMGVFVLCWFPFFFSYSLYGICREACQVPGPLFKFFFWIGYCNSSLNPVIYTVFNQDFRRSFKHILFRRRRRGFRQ

| Structure (SMILES) | slope |
| --- | --- |
| Cc1nnc2n(Cc3ccccc3)c(=O)c3c4c(sc3n12)CN(Cc1ccccc1)CC4 | 0.00348 |
| O=C(O)C(Cc1c[nH]c2ccccc12)NS(=O)(=O)c1cccc2nsnc12 (stereo not drawn) | 0.00789 |
| Cc1ccc(C(=O)C2=C(O)C(=O)N(c3ncccn3)C2c2ccc(Cl)cc2)o1 (stereo not drawn) | 0.00456 |
| CC(=O)C1(C)OC(N)=C(C#N)C(c2ccccc2)C1(C#N)C#N (stereo not drawn) | 0.00393 |
| CCCCOc1ccccc1/C=c1/sc2nc(-c3oc4ccccc4c3C)nn2c1=O | 0.00462 |
| CCCOc1ccc(/C(O)=C2/C(=O)C(=O)N(CCN(C)C)C2c2ccncc2)cc1 (stereo not drawn) | 0.00564 |
| Cc1onc(-c2ccccc2Cl)c1C(=O)N1CCN(c2nc3ccccc3s2)CC1 | 0.00481 |
| COc1ccc2oc(=O)c(-c3nc(C)cs3)cc2c1 | 0.00534 |
| CCOC(=O)CSc1nc(NC#N)nc(N(CC)CC)n1 | 0.0053 |
| CCOc1ccc(/C(O)=C2/C(=O)C(=O)N(CCN(C)C)C2c2ccccc2)cc1Cl (stereo not drawn) | 0.00531 |
| CCCCOC(=O)Nc1ccc(S(=O)(=O)Nc2nc(C)cc(C)n2)cc1 | 0.00517 |
| COc1ccc(C=NCCC2(O)CC(C)N(C)CC2C)cc1 (stereo not drawn) | 0.00607 |
| Cc1ccc(C(C)C)c(OCCNc2nc3c(c(=O)n(C)c(=O)n3C)n2C)c1 | 0.0063 |
| CCOC(=O)CCc1c(C)c(C#N)c2nc3ccccc3n2c1-n1ccnc1C | 0.00607 |
| C=CCSc1nc(C)c(CC=C)c(=O)[nH]1 | 0.00783 |
| CC1C[C@@]2(NC(=O)NC2=O)C(C)CN1C (stereo partly drawn) | 0.00539 |
| Cc1nnc(C)n1/N=C/c1cc(Br)cc(Br)c1O | 0.00748 |
| Clc1ccc2[nH]c3c(NCCN4CCOCC4)ncnc3c2c1 | 0.00429 |
| Cc1cc(C)n(CC(=O)N2c3ccccc3Sc3ccccc32)n1 | 0.00518 |
| Cn1c(NCC(O)c2ccccc2)nc2c1c(=O)n(Cc1ccc(Cl)c(Cl)c1)c(=O)n2C (stereo not drawn) | 0.00441 |
| COc1ccccc1-c1nn2c(-c3ccco3)nnc2s1 | 0.00698 |
| CCCCNC(=O)c1c(N)n(/N=C/c2cccnc2)c2nc3ccccc3nc12 | 0.0052 |
| CCOc1ccc(C2C(C(=O)c3ccc(C)o3)=C(O)C(=O)N2CCCN(CC)CC)cc1 (stereo not drawn) | 0.00538 |
